Screens: PubChem BioAssay, Broad Institute
Tg IFNy HTS = T. gondii growth inhibition under IFN-gamma | Toxoplasma gondii growth in IFN-gamma-treated host cells; stronger effect = lower value | activity change, negative = inhibition, % (concentration not given with the values) | 3.8% of 69,000 active; in the data active means activity change below about -70%, passing the limit was not always enough;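 further: host cells are HeLa cells infected with Toxoplasma gondii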
Active calls of the source: *; i = inactive; ! = not confirmed by another sample. Only a selection was taken, and hits are over-represented in it overall.

SMILES	Tg IFNy HTS
CCS(=O)(=O)N1CCC2(CC1)OC(=O)C(C)=C2C(=O)Nc1cc(Cl)ccc1OC	0
CC(=O)c1c(C)nn(C(C)CC(=O)N2C[C@H]3C[C@H](O)[C@@H](O)C[C@H]3C2)c1C (some centres undefined)	11
Cc1ncc(CO)c(CO)c1O	6
OC(CSc1nc2ccccc2s1)Cn1c2ccccc2c2ccccc21 (centres undefined)	-75*
O=C(NCCc1csc(-c2ccccc2)n1)c1ccccc1Br	i
CN(CCCc1cnn(C)c1)Cc1cc2ccc(F)cc2[nH]c1=O	-7
O=S(=O)(c1ccccc1)c1cnc2c(N3CCNCC3)cccc2c1	15
Cc1ccc(S(=O)(=O)Nc2ccc3c(c2)C(=O)N([C@H](C)CO)C[C@H](C)[C@@H](CN(C)Cc2ccc(C(F)(F)F)cc2)O3)cc1	14
Cc1ccc(C)c(OCC(=O)N2CCCCC2c2cccnc2)c1C (centres undefined)	36
CCn1cc2c(n1)CN(C(=O)CS(C)(=O)=O)CC2COC (centres undefined)	-2
O=C(c1cc2cccnc2n(Cc2ccc(F)cc2)c1=O)N1CCN(Cc2ccccc2)CC1	-30
COc1cc(C(=O)N2CCc3c([nH]c4ccccc34)C2c2ccccc2)cc(OC)c1OC (centres undefined)	177
COc1ccc(S(=O)(=O)Nc2ccc3c(c2)C(=O)N([C@@H](C)CO)C[C@@H](C)[C@H](CN(C)C(=O)Nc2c(C)noc2C)OCCCC[C@H](C)O3)cc1	-2
CC(C)N1c2ccccc2[C@@H]2CN(C(=O)C3CC3)CC[C@H]21	12
Cc1nc2ccccc2nc1CSc1nc2ccccc2nc1C	-4
CCN1C(=O)CCc2cc(NC(=O)CC(C)C)ccc21	5
C#C[C@]1(OC(C)=O)CCC2C3CCC4=C/C(=N/O)CCC4C3CC[C@@]21CC (some centres undefined)	-78*
Cc1ccc(CN2CCc3nc(N4CCOCC4)nc(NC(C)C)c3C2)s1	-98*
c1cnc(N2CCCC3(CC(Oc4cccnc4)CO3)C2)nc1 (centres undefined)	0
CCc1ccccc1N1CCN(C(=O)CC(=O)Nc2ccccc2C)CC1	22
Cc1nc(-c2ccc(Cl)cc2)sc1CCNC(=O)c1ccc(F)c(F)c1	-77*
O=C(NC1CCC(n2cnnc2)CC1)c1ccccc1-n1cncn1 (centres undefined)	12
O=C(c1cn(C2CCCCC2)nn1)N1CCc2[nH]cnc2C1c1ccncc1 (centres undefined)	0
Nc1nc(N)c2c(OCc3ccc(C(F)(F)F)cc3)cccc2n1	-74*
COC(=O)C[C@H]1CC[C@@H]2[C@@H](COc3ccc(NC(=O)Nc4cccc(C#N)c4)cc3C(=O)N2C)O1	-79*
SMILES	Tg IFNy HTS
CCS(=O)(=O)N1CC[C@@H]2[C@@H]1CCC(=O)N2c1ccccc1	7
COC(=O)c1c(NCCc2c[nH]c3ccccc23)c2cc(F)ccc2[nH]c1=O	-99*
CC(C)c1ccc2c(c1)C(N1CCN(CCO)CC1)Cc1ccc(F)cc1S2 (centres undefined)	-66
COc1cccc(C(=O)Nc2ccc(-c3nc(Cn4cccn4)c(C)o3)cc2)c1	-99*
Cc1ccc(C(=O)N2CCCC(Nc3ccc(F)cc3)C2)c(=O)[nH]1 (centres undefined)	7
Cc1ccc(CN2CCc3nc(NC(C)C)nc(C)c3C2)s1	-6
CC(=O)O[C@@H]1C[C@H]2C(C)(C)C(=O)C=C[C@]2(C)[C@H]2CC[C@@]3(C)[C@H](c4ccoc4)OC(=O)[C@H]4O[C@]43[C@@]21C	52
COc1cccc(C(=O)N2CCc3c([nH]c4ccccc34)C2c2ccc(C)cc2)c1 (centres undefined)	-126*
Nc1ncnc2c1ncn2[C@H]1CC[C@@H](CO)O1	11
CC(=O)NC(c1ccccn1)C1CCC(CNC(=O)c2cnn(C(C)C)c2)CC1 (centres undefined)	9
O=C1N(Cc2ccccc2)C(=O)C2(CCN(CC3CC=CCC3)CC2)N1CCc1ccccc1 (centres undefined)	-33
CC(C)CN1C[C@H]2[C@H](C(=O)N(C)Cc3ccccn3)CCS(=O)(=O)[C@H]2C1	1
Cn1nc(CN2CCCC2)c2c1CN(C(=O)c1ccc[nH]1)CC2	0
CCOc1ccc(-c2nc(Cn3ccn4nc(-c5ccc(OC)c(OC)c5)cc4c3=O)c(C)o2)cc1	-65
COCCN1C(=O)CCc2cc(NC(=O)c3ccc(C)cc3)ccc21	-5
Cc1nc(NCCCN2CCC(C(N)=O)CC2)cc(C(C)C)n1	13
CCOc1ccc(S(=O)(=O)N2CCc3nc(-c4ccc(OC)cc4)sc3C2)cc1	42
Cc1ccc(C2(O)CCN(C(=O)c3csc(CN(C)C)n3)CC2)nc1	-9
CCN(CC)c1ccc(C(=C2C=CC(=[N+](CC)CC)C=C2)c2ccccc2)cc1	-74*
CCN1CCN(CC(=O)N2CCCC(c3cc(=O)n4c(n3)CCCCC4)C2)CC1 (centres undefined)	-1
CS(=O)(=O)N1CC[C@@H]2[C@@H](CO[C@H]2CNc2ncccn2)C1	10
CN1CCC2(C=C(C(=O)NC3CC3)c3ccccc32)CC1	-3
CN1CC(C(=O)N2CCc3c(c(C(=O)O)nn3CCCc3ccccc3)C2)CC1=O (centres undefined)	3
CCOC(=O)c1nn(Cc2ccccc2)c2c1CN(Cc1coc3ccc(C)cc3c1=O)CC2	-17
COc1ccc(-c2ccnc(SCC(=O)Nc3ccccc3)n2)cc1	-23
